bovine MsrA act = activates bovine MsrA enzyme; purified bovine MsrA, absorbance read-out; activation, % at 10.6 µM; actives 0.3% (n = 360,000); in the data active = activation above about 7.5%;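 also: 0% = vehicle and 100% = reference activator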
EBNA-1 inhibitor = blocks EBNA-1 binding to DNA; EBNA-1 DNA binding, fluorescence polarization; inhibition, % at 14.8 µM; actives 0.34% (n = 300,000); in the data active = inhibition above about 28%
PP1 inh = PP1-alpha (human) inhibition in PP5 counter-screen; purified PP1alpha, OMFP fluorescence; inhibition, % at 6.7 µM; actives 0.9% (n = 320,000); AID 2235;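 active = inhibition above the mean inhibition of all tested compounds plus 3 SD, computed separately for each screening campaign, cut at about 15% in these data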
MsrA inh = inhibitors of bovine MsrA. actives 0.75% (n = 360,000). purified bovine MsrA, absorbance read-out. inhibition, % at 15.5 µM. AID 651718;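 also: 0% = vehicle wells with enzyme and 100% = reference inhibitor wells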
PP5 primary = blocks human protein phosphatase 5 activity; P53041; purified PP5c, OMFP substrate fluorescence; inhibition, % at 6.7 µM; actives 0.18% (n = 320,000);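 active = inhibition above the campaign's mean inhibition across all tested compounds plus 3 SD, cut at about 9.5% in these data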;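 also: 0% = DMSO only and 100% = 100 µM cantharidin control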
Target sequence (P53041 whole entry, looked up): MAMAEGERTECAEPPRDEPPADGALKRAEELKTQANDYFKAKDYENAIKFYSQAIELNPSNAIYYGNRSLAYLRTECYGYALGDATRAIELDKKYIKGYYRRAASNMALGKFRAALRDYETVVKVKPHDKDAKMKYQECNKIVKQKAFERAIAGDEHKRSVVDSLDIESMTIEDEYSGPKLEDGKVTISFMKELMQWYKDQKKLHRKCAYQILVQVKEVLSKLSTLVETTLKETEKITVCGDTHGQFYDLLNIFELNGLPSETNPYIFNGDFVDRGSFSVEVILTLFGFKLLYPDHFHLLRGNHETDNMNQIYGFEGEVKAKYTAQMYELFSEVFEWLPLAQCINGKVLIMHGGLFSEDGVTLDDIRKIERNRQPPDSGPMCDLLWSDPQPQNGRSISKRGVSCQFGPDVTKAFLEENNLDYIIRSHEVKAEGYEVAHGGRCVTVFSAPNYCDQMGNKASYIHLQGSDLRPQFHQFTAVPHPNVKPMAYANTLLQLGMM
ZTA counter = blocks Epstein-Barr virus ZTA, an EBNA-1 counter-screen. P03206. ZTA-DNA binding, fluorescence polarization. inhibition, % at 11 µM. actives 0.15% (n = 320,000). AID 2234; in the data active = inhibition above about 33%
MsrA inh confirm = bovine MsrA inhibition, confirmed; shares compounds with MsrA inh; purified bovine MsrA, absorbance read-out; inhibition, % at 15.5 µM; actives 41% (n = 2,300);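 also: coupled to thioredoxin reductase with NADPH and selenocystamine and DMSO as substrate; 0% = vehicle only and 100% = full effect of reference inhibitor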
Numbers without * were called inactive; x = no result given. Sampled rows, rich in hits. Any-hit rate of the full collection: about 2.3%. Rule as the data show it, unless noted: active = inhibition above about 4.5%; inactive = the rest.

SMILES | bovine MsrA act | EBNA-1 inhibitor | PP1 inh | MsrA inh | PP5 primary | ZTA counter | MsrA inh confirm
O=C1C2C3C=CC(C3)C2C(=O)N1Nc1c(Cl)cc(Cl)cc1Cl (configuration not stated) | -3.6 | 2.2 | -0.8 | 0.9 | 3.0 | -19.5 | x
CCOC(=O)C(=CNc1cccc(N)n1)C(=O)OCC | -3.6 | 6.8 | 1.0 | 6.5* | 0.7 | -39.7 | 4.8*
CCOC(=O)CSC1=NC(=O)/C(=C\c2ccc(OC(C)=O)cc2)S1 | -2.7 | -5.1 | 2.3 | 5.4* | 2.3 | -1.3 | 2.4
C=CCNCc1cccn1-c1sc2c(c1C#N)CCCC2 | -5.7 | 5.1 | 8.9 | -0.9 | 2.6 | -21.0 | x
COc1ccc(NC(=O)CN(c2c(C)cccc2C)S(C)(=O)=O)cc1 | 0.1 | 0.6 | -0.5 | 2.0 | -2.3 | -0.9 | x
CCOc1ccc2[nH]c(C(=O)N/N=C/c3cc(OC)c(OC)c(OC)c3)cc2c1 | -4.5 | 3.1 | 2.7 | 5.4* | 6.3 | -0.3 | 4.8*
O=S1(=O)CCC(N=Cc2ccc(-c3ccc(Cl)cc3)o2)C1 (configuration not stated) | -2.0 | -5.8 | -2.2 | 4.8* | 3.1 | -13.5 | 3.6
CCc1nc2ccc(C(=O)N3CCN(C(=O)c4ccco4)CC3)cn2c1N(C=O)Cc1ccc(OC)cc1 | -1.9 | x | x | 1.1 | x | x | x
O=C(N/N=C/c1cccc(O)c1)c1cc(-c2ccccc2)nc2ccccc12 | -2.9 | -6.2 | 5.1 | 0.7 | 3.3 | 17.6 | x
COc1cc(C(=O)OCC(=O)Nc2ccc(C)cc2)cc(OC)c1OC | -2.0 | 8.3 | 0.3 | 1.1 | 0.1 | -5.6 | x
COc1cc2nn(-c3ccccc3N)nc2cc1OC | -1.8 | x | x | 4.8* | x | x | 2.1
Cc1cc(-c2ccc(/C=N/n3cnnc3)o2)c(C)c([N+](=O)[O-])c1 | -4.8 | -14.1 | 0.9 | 0.0 | 2.9 | 8.3 | x
COc1cc(/C=N/n2cnnc2-n2nc(C)cc2C)cc([N+](=O)[O-])c1O | -5.4 | 6.7 | -4.2 | 5.2* | -0.6 | 19.9 | 3.9
CCOc1ccc(/C=C2/SC(=S)N(CCC(=O)Nc3ccc(C(=O)O)cc3)C2=O)cc1 | -7.7 | 13.5 | -0.8 | -1.3 | 3.3 | -3.1 | x
CC1=N/C(=C\c2ccc3c(c2)OCO3)C(=O)N1c1ccc(C(=O)O)cc1 | -1.4 | 1.6 | -8.2 | 5.6* | -2.1 | -9.9 | 1.6
COc1ccc(CCNC(=O)CNS(=O)(=O)c2ccc(F)c(Cl)c2)cc1OC | -2.9 | -19.6 | 6.2 | -0.1 | -4.5 | 19.0 | x
Cc1ccc(/C=C2\SC(N)=NC2=O)s1 | -3.8 | 6.0 | 0.8 | 2.4 | 1.3 | -5.2 | x
Cn1c(CNC(=O)C(Cc2ccccc2)NC(=O)c2ccccc2F)cc(=O)n(C)c1=O (configuration not stated) | -1.0 | -8.8 | -1.6 | -1.2 | 1.6 | 3.3 | x
CCN1C(=O)/C(=C\N(C)C)NC1=S | -7.4 | -14.6 | -0.3 | 5.0* | 1.7 | -8.6 | 2.8
CCOc1cc(/C=N\NC(=O)c2ccc(C)nc2)cc([N+](=O)[O-])c1O | -3.2 | 4.8 | 4.0 | 8.0* | 2.4 | -6.9 | 6.4*
COc1ccc(C2CC(=O)C3=C(C2)Nc2ccccc2N(C(=O)CCC(=O)O)C3c2ccc(F)cc2)cc1 (configuration not stated) | -2.1 | -0.9 | -1.8 | 5.0* | -1.3 | -12.7 | 4.4
CCOc1cc(/C=N\NC(=O)c2c(C)nc3ccccn23)ccc1O | -5.9 | -0.2 | -0.5 | 5.6* | 0.5 | 6.4 | 4.9*
O=C(CCC(=O)N1CCCCC1)Nc1nnc(C2CCCCC2)s1 | -0.8 | -0.9 | -3.6 | 0.1 | -2.2 | -7.7 | x
CCOC(=O)/C(=C\C=C\c1ccccc1)NC(=O)c1ccccc1 | -12.6 | -7.9 | -1.7 | 6.8* | 0.0 | 17.1 | 6.1*
COc1ccccc1C(=O)NC(=O)COC(=O)c1ccc(Cl)cc1[N+](=O)[O-] | -9.3 | -7.4 | -3.7 | -0.1 | 1.5 | 2.2 | x
SMILES | bovine MsrA act | EBNA-1 inhibitor | PP1 inh | MsrA inh | PP5 primary | ZTA counter | MsrA inh confirm
Cn1c(=O)n(C)c2cc(/C=N/N=C3/NC(=O)C(CC(=O)O)S3)ccc21 (configuration not stated) | -7.8 | -9.6 | -12.3 | 6.2* | -7.2 | -11.3 | 6.7*
CCN(CC)S(=O)(=O)c1ccc(Cl)c(C(=O)Nc2nncs2)c1 | -2.1 | 7.7 | -1.1 | -0.8 | -2.0 | 14.0 | x
CCn1ncc([N+](=O)[O-])c1C(=O)Nc1c(C)cccc1C | -3.6 | x | x | 14.0* | x | x | 6.7*
CN(CC(=O)Nc1ccc(Cl)cc1)CC(=O)Nc1ccc(C(N)=O)cc1 | -5.3 | 4.1 | -1.3 | 2.7 | -0.2 | 7.7 | x
COc1cccc2cc(-c3cc(=O)oc4cc(C)c(OCC(C)=O)cc34)oc12 | -7.2 | -5.4 | -0.8 | -0.2 | 2.1 | 12.1 | x
CC1(C)CC(=O)c2sc(NC(=O)CN3C(=O)CCC3=O)nc2C1 | -0.3 | 7.1 | -2.7 | 5.0* | -0.3 | 18.3 | 1.9
CCN(CC)C(=O)CSc1nnnn1-c1ccc(F)c(Cl)c1 | 0.3 | 0.6 | 1.5 | 0.9 | 3.0 | -7.4 | x
CCOC(=O)C1=C(CSc2nc3c(cc2C#N)CN(C)CC3)OC(N)=C(C#N)C1c1ccncc1 (configuration not stated) | -2.6 | -3.4 | 8.1 | 1.8 | 0.7 | 0.0 | x
COCCNC(=S)N1CCN(Cc2ccc3c(c2)OCO3)CC1 | -4.3 | 12.8 | -2.4 | -0.1 | -1.4 | -4.0 | x
Cc1ccc(Nc2ccc(C(N)=O)cc2[N+](=O)[O-])cc1C | -4.4 | -2.8 | 1.6 | 19.1* | 2.3 | -3.5 | 11.6*
CCN(CC)c1ccc(/C=N/NC(=O)CNC(=O)C2COc3ccccc3O2)c(O)c1 (configuration not stated) | -10.1 | -16.9 | 3.3 | 5.2* | 3.0 | -4.0 | 3.3
COC(=O)c1cccc(S(=O)(=O)N2CCC(c3nc4ccccc4o3)CC2)c1 | -9.3 | 8.4 | -1.7 | -0.6 | 0.6 | -2.2 | x
O=C(NCC1CCCO1)C(=O)N/N=C/c1ccc(O)c(Cl)c1 (configuration not stated) | -5.7 | 5.2 | 2.6 | 5.3* | 0.8 | -7.2 | 4.4
CCN(CC)c1ccc(/C=N/NC(=O)CCC(=O)NCc2ccccc2)c(O)c1 | -16.8 | 8.2 | 2.2 | 4.7* | 3.2 | 3.1 | 4.8*
CC(=O)OC(=C(OC(C)=O)c1ccccc1)c1ccccc1 | -1.9 | x | x | 5.8* | x | x | 6.0*
N#Cc1c(-n2cccc2/C=N/O)sc2c1CCCC2 | -1.8 | -3.7 | -7.3 | 16.2* | -2.8 | -5.4 | 13.6*
O=C(NNC1=NC2(CCCC2)Cc2ccccc21)c1ccncc1 | -5.0 | 2.1 | 3.5 | 4.7* | 0.0 | -18.9 | 0.8
COCc1cc(C)nc(N/N=C/c2ccc(-c3cc(C(=O)O)ccc3Cl)o2)c1C#N | x | -18.1 | -4.8 | 5.3* | 2.1 | 1.8 | 1.4
COc1ccccc1OCCn1cc(/C=C(\C#N)C(=O)NCc2ccco2)c2ccccc21 | -7.6 | 23.1 | 12.2 | 2.2 | 3.0 | -19.1 | x
NC(=O)c1ccc(OCC(F)(F)C(F)(F)C(F)(F)C(F)(F)C(F)(F)C(F)F)cc1 | -0.6 | -1.2 | 5.0 | 0.0 | 4.9 | 3.7 | x
CCN1C(=O)[C@H]2[C@@H](c3ccc(OC)cc3)N[C@]3(CCCN(Cc4ccc(F)cc4)C3=O)[C@H]2C1=O | -4.1 | x | x | 0.4 | x | x | x
CCc1ccc(/C=C2\SC(N3CCCC3)=NC2=O)cc1 | -4.8 | 2.0 | 2.0 | 4.8* | 1.9 | 6.0 | 3.3
